Screening data (PubChem BioAssay)
Only some compounds are listed: those with a hit (about 19% of all), similar ones and a draw of the others.
ELG1 repair inh: inhibitors of ELG1-dependent DNA repair in HEK293T cells; HEK293T ELG1-luciferase reporter, luminescence, 16 h; DNA damage induced by 5-fluorouridine; 2.3% of 330,000 active; Potency, µM (doses to about 46.1 µM), without a hit: at the highest dose activity change, negative = inhibition, most hits filed as inhibitors; also: potency is read from the fitted curve at half-maximal effect; nearly all actives have a fitted effect of over 55% in size
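HEK293T cells expressing luciferase-tagged ELG1 (2,000/well) received 5-Fluorouridine plus compound or DMSO for 16 hr at 37 °C. Luciferase was read by ONE-Glo luminescence after 30 min at room temperature.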
TDP1 cell CPT: DT40-hTDP1 cell growth loss with CPT; chicken DT40 Tdp1-/-;hTDP1 cells + 20 nM CPT, ATP luminescence, 48 h; Potency, µM (highest dose often 46.2 µM), without a hit: at the highest dose activity change, negative = growth inhibition, most hits filed as inhibitors; 12% of 420,000 active; also: potency is read from the fitted curve at half-maximal effect; nearly all actives have a fitted effect of over 55% in size
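Chicken DT40 Tdp1-/- cells stably complemented with human TDP1 were seeded at 400 cells/well in medium containing 20 nM camptothecin, exposed to pin-transferred compounds, and grown at 37 °C for at least 48 hr. Viability was read as ATP luminescence.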
HT1080-NT tox: kills 2HG-producing HT-1080-NT fibrosarcoma cells; HT-1080-NT fibrosarcoma viability, CellTiter-Glo ATP luminescence, 48 h; Potency, µM (highest dose often 46.1 µM), for the others: at the top dose activity, negative = less viability, most hits filed as cytotoxic; 1.6% of 360,000 active; AID 686970;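 also: NT is the 2HG producing partner of a matched IDH1 knockdown line; potency is read from the fitted curve at half-maximal effect; 0% = DMSO-treated cells and -100% = media-only wells without cells; nearly all actives have a fitted effect of over 55% in size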
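750 cells/well, RPMI + 5% FBS; 2 h settle, compound pin-transfer, 48 h at 37 degrees C. CellTiter-Glo 10 min RT, luminescence. Normalized to DMSO and media-only wells.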
HT1080 IDH1KD tx: HT-1080 IDH1 knockdown cell toxicity (counter line); HT-1080 IDH1 knockdown viability, ATP luminescence, 48 h; Potency, µM (series often up to 46.1 µM), without a hit: at the highest dose activity, negative = toxicity, usual class: cytotoxic; 2% of 360,000 active; AID 686971;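 also: potency is read from the fitted curve at half-maximal effect; 0% = DMSO wells and -100% = cell-free medium wells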
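CellTiter-Glo luminescence after 48 h compound exposure at 37 degrees C of IDH1-knockdown HT-1080 cells in 5% FBS RPMI. %Activity scaled between DMSO wells and cell-free media wells, with curves fitted and assigned curve classes.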
IL-1B inflam inh: inflammasome signaling inhibition, IL-1 beta readout; 4.7% of 360,000 active; activity change, % at 57.5 µM; THP-1 LPS/ATP IL-1B secretion, AlphaLISA, 16 h; active compounds read low; AID 743279; in the data active = activity change below about -50%; inconclusive = mostly about -30% to -49%
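THP-1 cells pretreated 1 hr with compounds (up to 57.5 uM final), then stimulated with LPS (250 ng/mL final) plus ATP (1.25 mM final); secreted IL-1B measured by AlphaLISA after 16 hr, decreased signal indicating inhibition.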
DT40 TDP1 no CPT: qHTS for Inhibitors of human tyrosyl-DNA phosphodiesterase 1 (TDP1): qHTS in cells in absence of CPT; DT40 Tdp1-/- hTDP1 cells, no CPT, ATP luminescence, 48 h; Potency, µM (titrated, usually from 46.2 µM), for inactives: at the highest dose activity change, negative = growth inhibition, hits mostly inhibitors; 15% of 420,000 active; also: potency is read from the fitted curve at half-maximal effect; nearly all actives have a fitted effect of over 55% in size
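Chicken DT40 Tdp1-/- cells stably complemented with human TDP1 were seeded at 400 cells/well with DMSO in place of 20 nM camptothecin. After compound pinning, cells grew at least 48 hr at 37 °C; viability read by CellTiter-Glo luminescence.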
The depositor's hits bear a star; ? = inconclusive; / = no result shown; [ ] = remark or other dose. Unless noted, calls follow the shape of the dose curve; as a rule, active = well fitted curve in the direction sought with a large enough effect; inconclusive = small, poorly fitted or top-dose-only effect, or another doubt; inactive = no such curve, though single readings can be large; an effect the other way counts as inactive or inconclusive. Unless noted, % is scaled to controls: 0 for no effect and ±100 for the full control effect.

SMILES	ELG1 repair inh	TDP1 cell CPT	HT1080-NT tox	HT1080 IDH1KD tx	IL-1B inflam inh	DT40 TDP1 no CPT
COC(=O)C[C@@H]1C[C@@H]2c3cc(NS(=O)(=O)c4ccc(F)cc4)ccc3O[C@@H]2[C@H](CO)O1	/	1%	13%	13%	?	-30%
CC(C)c1ccc2[nH]c3c(c2c1)[C@@H]1CCN2C(=O)CCC[C@H](C3)[C@H]12	?	18µM*	1%	3%	11	15µM*
O=C(NCCCn1ccnc1)c1nn2c(C(F)(F)F)cc(-c3ccc(Br)cc3)nc2c1Cl	?	23µM*	-3%	-3%	-52*	16µM*
CCCCc1ccc(NC(=O)CN2C(=O)C3CCCCC3C2=O)cc1 (stereo not drawn)	16%	?	-7%	-2%	-76*	?
Cc1cc(=O)c2cc(Cl)ccc2[nH]1	4%	5.2µM*	6%	-3%	12	5.2µM*
C/C(=N/NC(=O)c1cc(-c2ccc(Br)s2)[nH]n1)c1ccco1	-14%	-17%	-19%	?	-69*	?
C/C(=N\Nc1ccc([N+](=O)[O-])cc1[N+](=O)[O-])c1ccc(-n2nncc2C(C)(C)C)cc1	10µM*	21µM*	-4%	-3%	-12	13µM*
COc1ccc([N+](=O)[O-])cc1NC(=O)C(C)NNC(=O)c1cccc([N+](=O)[O-])c1 (stereo not drawn)	?	-29%	-10%	-17%	7	?
CCOC(=O)N1CCc2c(sc3ncn(C)c(=O)c23)C1	19%	10%	26%	18%	/	-16%
COc1ccc(-n2c(SC(C)C(=O)Nc3ccc(NC(C)=O)cc3)nc3ccccc3c2=O)cc1OC (stereo not drawn)	3%	-16%	-10%	-15%	5	-21%
Cc1cc(C)n2nc(SCC(=O)c3cc(C)n(-c4cc(C)on4)c3C)nc2n1	?	10µM*	?	-6%	-5	10µM*
O=C(Oc1ccccc1)N1CCC2(CCCN(c3ccc(-c4ccccc4)cc3)C2)CC1	/	12%	/	/	/	-28%
Cc1ccc(NC(=S)N(CCN2CCOCC2)Cc2ccccc2F)cc1Cl	?	-19%	-4%	-2%	4	?
Cc1ccc([C@H]2N[C@]3(CCCN(Cc4ccc(C(F)(F)F)cc4)C3=O)[C@H]3C(=O)N(C)C(=O)[C@@H]23)cc1	/	21µM*	-4%	12%	9	13µM*
CC(Oc1ccc(F)cc1)C(=O)Nc1cc(-c2ccc(F)c(F)c2)no1 (stereo not drawn)	/	?	/	/	/	-21%
COc1ccc(S(=O)(=O)N2CCC(C(=O)Nc3ccc(Oc4ccccc4)cc3)CC2)cc1	/	-9%	/	/	/	6%
O=S(=O)(Cc1noc(-c2ccc(Cl)cc2)n1)Cc1ccco1	?	?	-8%	-5%	-14	-16%
CC(C(=O)NC1CCCCCC1)c1ccc([N+](=O)[O-])cc1 (stereo not drawn)	4%	9%	-4%	3%	-17	-23%
O=[N+]([O-])c1nn(-c2ccc3c(c2)OCCO3)n(O)c1=NC1CCCCC1	?	21µM*	-15%	-18%	-25	?
O=C(CSc1nc2ccccc2c(=O)n1-c1ccc(F)cc1F)c1c[nH]c2ccccc12	?	?	-19%	-10%	?	?
COc1ccc(N=c2oc3c(OC)cccc3cc2C(=O)NCc2ccco2)c(OC)c1	-10%	?	1%	1%	-22	13µM*
CC(C)C(=O)NNC(=O)CSc1nnc(-c2ccccc2)c(-c2ccccc2)n1	3%	-15%	2%	6%	16	-10%
C=CCCN(Cc1ccccc1)S(=O)(=O)c1cc(Br)ccc1Br	-13%	?	-19%	-23%	16	15µM*
Oc1csc(Cc2nc(-c3ccc4ccccc4c3)cs2)n1	?	?	-13%	-22%	35	15µM*
COCC(=O)N1CCC2(CCCN(C(=O)Nc3ccc(OC)cc3)C2)CC1	/	2%	/	/	/	-4%
SMILES	ELG1 repair inh	TDP1 cell CPT	HT1080-NT tox	HT1080 IDH1KD tx	IL-1B inflam inh	DT40 TDP1 no CPT
CC(C)C[C@@H](COCc1cccc(C(F)(F)F)c1)N1CCN(C(=O)c2ccc(C(F)(F)F)cc2)CCC1=O	/	?	?	?	-73*	?
COc1ccc(C(=O)N(c2ccc(OC)cc2)S(=O)(=O)c2cccs2)cc1	1%	?	-1%	0%	25	?
CC(=O)N1CCc2cc(CNS(=O)(=O)c3cccs3)ccc21	/	0%	/	/	/	-1%
CCOC(=O)CN[C@@H](C(=O)N1CC[C@H]1C(=O)NCc1ccc(/C(N)=N/O)cc1)C1CCCCC1	/	-3%	/	/	/	4%
COc1ccc(CNC(=O)COC(=O)/C=C/c2cccc(Br)c2)cc1	12%	-17%	-10%	-3%	10	-8%
O=C(OCc1ccccc1)c1cnc(Cl)c(Cl)c1	1%	-1%	0%	7%	-4	0%
CC(=O)c1cn(CCOc2ccc(F)cc2)c2ccccc12	-29%	15µM*	?	?	0	?
Cc1cccc(C)c1NC(=S)Nc1ccc(F)cc1	-5%	0%	6%	-2%	10	-9%
Cc1cnc(C(=O)OCC(=O)c2c[nH]c3ccccc23)cn1	3%	-16%	1%	0%	9	-1%
CCSc1nc(COC(=O)NC)c(COC(=O)NC)n1C	/	2.3µM*	17%	1%	0	5.2µM*
COc1ccc(-n2nc([N+](=O)[O-])c(=NCc3cccnc3)n2O)cc1	?	16µM*	1%	0%	23	?
Cc1ccc(NC(=O)c2ccc(N3C(=O)C4CC=C(Cl)CC4C3=O)cc2)cc1 (stereo not drawn)	6%	?	0%	-5%	8	16µM*
COc1ccc(Nc2nc(N)c(C(=O)c3ccc(F)cc3)s2)cc1	?	0.73µM*	?	1.8µM*	-22	0.58µM*
Cc1ccc(C)c(N2CCN(CCCNC(=O)c3cnn(-c4ccc(F)cc4)c3C3CCN(C(=O)OC(C)(C)C)CC3)CC2)c1	/	4.1µM*	/	/	/	3.3µM*
